In PubChem BioAssay AID504843 (Broad Institute, 2011):
Among all 1,200 compounds or so, about 360 (30%) were called active. No rule for the calls is given here. These entries were drawn from the full list. Entries with a potency or affinity are not part of this list.

Test: antibacterial activity by ATP level – BacTiter-Glo luminescence, cherry-picked samples, counter-screen, dose response (AID 504843);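 also: growth measured after 8 h incubation at 30 °C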
Settings: bacterial growth; series mostly up to 15 µM
With `CCOc1ccc(-c2cn(-c3ccc(OC)cc3)c(SC)n2)cc1` the outcome was “inactive”. For `COC(=O)C1=CN(C(C)C)C=C(C(=O)OC)C1c1cccc(OC)c1`, the outcome was “inactive”. With `COc1cccc(NC(=O)Nc2cnccn2)c1` the outcome was “inactive”. For `CCOc1ccc2[nH]c(C)c(CN3CCCCC3)c(=O)c2c1`, the outcome was “inactive”. For `CCSC1=C(C#N)C(c2ccc(Cl)cc2)C2=C(CCCC2=O)N1` (centres undefined), the outcome was “inactive”. For `CC(C)N1C(=O)NC2(c3ccccc3)N(C)C(=O)N(C)C12c1ccccc1` (centres undefined), the outcome was “inactive”. With `O=C(N1CCCC1)C12CC3CC(C1)CC(C(=O)N1CCCC1)(C3)C2` the outcome was “inactive”. With `CN(C)c1ccc(C(=O)C(O)c2ccc(C(C)(C)C)cc2)cc1` (centres undefined) the outcome was “inactive”. With `CN(C)S(=O)(=O)n1cc(/C=C(\NC(=O)c2ccccc2F)C(=O)N2CCOCC2)c2ccccc21` the outcome was “inactive”. For `O=C(NCc1ccc2c(c1)OCO2)c1c(O)c2cccc3c2n(c1=O)CCC3`, the outcome was “inactive”. For `CCOc1ccccc1NC(=O)NCc1ccc2c(c1)OCO2`, the outcome was “inactive”. With `COCCNc1nc(N)c([N+](=O)[O-])c(NCC2CCCO2)n1` (centres undefined) the outcome was “inactive”. With `Cn1ccc(=Nc2ccc(NC(=O)c3ccc(N=c4ccn(C)c5ccc([N+](=O)[O-])cc45)cc3)cc2)cc1` the outcome was “inactive”. With `Clc1ccccc1CSc1nnc(-c2cccnc2)n1Cc1ccco1` the outcome was “inactive”. For `Cc1cc(=O)[nH]c(SCC(=O)NCc2ccc3c(c2)OCO3)n1`, the outcome was “inactive”. With `N=C(N)c1ccc(/C=C/c2ccc(C(=N)N)cc2O)cc1` the outcome was “inactive”. In the case of `O=C(Nc1ccc2c(c1)OCCO2)c1ccc(Cl)c(S(=O)(=O)N2CCCCC2)c1`, the outcome is reported as “inactive”. With `O=C(C1CCCN(S(=O)(=O)c2cccnc2)C1)N1CCn2c1nc1ccccc12` (centres undefined) the outcome was “inactive”. With `CCOC(=O)c1sc(C)c2c1NC(C)(c1ccccc1)NC2=O` (centres undefined) the outcome was “inactive”. In the case of `Cc1c(NC(=O)Nc2ccccc2)cccc1[N+](=O)[O-]`, the outcome is reported as “inactive”. In the case of `COc1ccc(CN2CSC(=S)N(Cc3ccccc3)C2)cc1`, the outcome is reported as “inactive”. In the case of `Cc1nc(Nc2ccc(Cl)cc2Cl)sc1C(=O)Nc1ccccc1`, the outcome is reported as “inactive”. For `CC(C)(C)c1nnc(NC(=O)NS(=O)(=O)c2ccccc2)s1`, the outcome was “inactive”. With `O=C(NCc1cccnc1)C(=O)NCC1OCCN1S(=O)(=O)c1ccc(F)cc1` (centres undefined) the outcome was “inactive”. For `Cc1cc(C(=O)NNC(=O)c2ccc(F)cc2)c(C)s1`, the outcome was “inactive”. With `O=C(c1n[nH]c2ccccc12)N1CCOCC1` the outcome was “inactive”. With `CCN(CC)CC(=O)N(CC(=O)Nc1c(C)cc(C)cc1C)C1CCCCC1` the outcome was “inactive”. With `CCCCN(C)C(=O)c1cc2cc([N+](=O)[O-])cc(OC)c2oc1=O` the outcome was “inactive”. For `CCOC(=O)c1sc(Nc2nc3ccc(OC)cc3s2)cc1C`, the outcome was “inactive”. With `COc1ccc(S(=O)(=O)N2CCC(C(=O)NCc3cccnc3)CC2)cc1OC` the outcome was “inactive”. In the case of `COc1ccc(OC)c(NC(=O)NCc2cccnc2)c1`, the outcome is reported as “inactive”. In the case of `COc1ccc(C(=O)OC(C)CN2CCN(C)CC2)cc1` (centres undefined), the outcome is reported as “inactive”. With `CC(=O)c1ccc(NC(=O)CSc2nc(N3CCOCC3)nc(N3CCOCC3)n2)cc1` the outcome was “inactive”. In the case of `NC(=O)C1CCN(C(=O)CSc2nc3ccccc3o2)CC1`, the outcome is reported as “inactive”. For `COc1ccc(C2OC(=O)CC2C(=O)NCc2ccc(F)cc2)cc1OC` (centres undefined), the outcome was “inactive”. With `CCCCNC(=O)NNC(=O)c1ccc(F)cc1` the outcome was “inactive”. In the case of `O=C(O)Cn1cc(C(=S)N2CCOCC2)c2ccccc21`, the outcome is reported as “inactive”. With `O=C(NC(=S)N1CCc2ccccc21)c1ccccc1Cl` the outcome was “inactive”. In the case of `CCOC(=O)N1CCN(c2ccc(C(=O)CC)cc2F)CC1`, the outcome is reported as “inactive”. In the case of `COCCn1c(=NC(=O)c2ccc3c(c2)OCCO3)sc2cc(S(N)(=O)=O)ccc21`, the outcome is reported as “inactive”. With `CCOC(=O)C1=C(C)c2ccccc2OC1(C(=O)OCC)C(C)C` (centres undefined) the outcome was “inactive”. For `CCOc1ccc(S(=O)(=O)Nc2cc(Cl)ccc2O)cc1`, the outcome was “inactive”. With `Cc1ccc(NC(=O)CCCc2nc3ccccc3s2)c(O)c1` the outcome was “inactive”. In the case of `O=C(COc1ccc2c3c(c(=O)oc2c1)CCCC3)NCCCn1ccnc1`, the outcome is reported as “inactive”. In the case of `O=C(N/N=C/c1cn(-c2cccs2)nc1-c1ccccc1)c1ccccc1O`, the outcome is reported as “inactive”. For `Oc1c(Cl)cc(Cl)cc1C1Nc2ccccc2-n2cccc21` (centres undefined), the outcome was “inactive”. For `COc1ccc(N(C2=NCCCS2)S(=O)(=O)c2ccc(C(C)(C)C)cc2)cc1`, the outcome was “inactive”. For `Cc1cc(C(=O)CN2C(=O)C3CC=CCC3C2=O)c(C)n1-c1ccccc1` (centres undefined), the outcome was “inactive”. With `C=C(C)CSc1nnc(-c2ccc(OC)c(OC)c2)n1N` the outcome was “inactive”. With `CCCCOc1ccc(C2CC(=O)N(C)C2=O)cc1` (centres undefined) the outcome was “inactive”. For `CCCCC1C(=O)N(c2ccccc2)N(c2ccc(O)cc2)C1=O` (centres undefined), the outcome was “inactive”. In the case of `CO[C@H]1/C=C/O[C@@]2(C)Oc3c(C)c(O)c4c(O)c(c5c(c4c3C2=O)NC2(CCN(CC(C)C)CC2)N=5)=NC(=O)/C(C)=C\C=C\[C@H](C)[C@H](O)[C@@H](C)[C@@H](O)[C@@H](C)[C@H](OC(C)=O)[C@@H]1C`, the outcome is reported as “inactive”. For `CCc1cccc(CC)c1NC(=S)NCC(c1cccnc1)N(C)C` (centres undefined), the outcome was “inactive”. For `O=C(CCCn1c(=O)[nH]c2ccsc2c1=O)N1CCCCC1`, the outcome was “inactive”. With `CCCCNC(=O)COC(=O)CCC(=O)c1cccs1` the outcome was “inactive”. For `Cc1n[nH]c(=O)nc1N1CCc2ccccc2C1`, the outcome was “inactive”. With `CCOc1nc(Nc2ccc(OC)c(Cl)c2)nc(OCC)n1` the outcome was “inactive”. In the case of `CC1=NN(c2ccccc2)C(=O)C1c1ccccc1` (centres undefined), the outcome is reported as “inactive”. In the case of `Cc1ccc(OC(=O)c2cc(=O)c3ccccc3o2)cc1`, the outcome is reported as “inactive”. With `COc1cccc(-c2nn3c(-c4ccccn4)nnc3s2)c1` the outcome was “inactive”. With `Clc1ccc(-c2nnc3c4ccccc4nc(N4CCOCC4)n23)cc1Cl` the outcome was “inactive”. With `CC(C)n1ncc2c(C(=O)N3CCN(Cc4ccc(Br)s4)CC3)cc(C3CC3)nc21` the outcome was “inactive”. For `CC(=O)c1c(C)[nH]c(C(=O)Nc2ccccc2N2CCOCC2)c1C`, the outcome was “inactive”. For `Cc1ccc(CS(=O)(=O)CCC(=O)NCCCN2CCCC2)cc1`, the outcome was “inactive”. With `CCCn1c(N)c(C(=O)CSc2nnnn2-c2ccc(O)cc2)c(=O)n(C)c1=O` the outcome was “inactive”. For `CCc1nnc(NC(=O)C2CCC2)s1`, the outcome was “inactive”. In the case of `COCC(=O)Nc1ccccc1Br`, the outcome is reported as “inactive”. For `COc1cc(CN(C2CCCCC2C)S(=O)(=O)c2ccc(S(=O)(=O)NC3CC3)cc2)cc(OC)c1OC` (centres undefined), the outcome was “inactive”. For `COc1ccc(-c2cc([C@H]3[C@@H]4C=CCC[C@@]4(C)C(=O)N3Cc3ccccc3)ccc2F)cc1`, the outcome was “inactive”.
